# Reference: PubChem BioAssay (NCATS)
# Records with an inconclusive call do not appear. Active and inactive are the calls of the source. Unless noted, calls follow the shape of the dose curve; as a rule, active = well fitted curve in the direction sought with a large enough effect; inconclusive = small, poorly fitted or top-dose-only effect, or another doubt; inactive = no such curve, though single readings can be large; an effect the other way counts as inactive or inconclusive.
# Experiments:
# [1] = qHTS profiling of the MIPE4 collection as inhibitors of Plasmodium falciparum (3D7) proliferation (AID 743344; call rule not given here;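 also: scaled between DMSO vehicle wells and 0.29 µM artemisinin as full inhibition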); conditions: P. falciparum 3D7 in erythrocytes, SYBR Green DNA fluorescence, 72 h; at 28.5 µM unless noted
# How it was run: (§1)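 Parasite DNA was quantified by SYBR Green I fluorescence (ex 485, em 535 nm) after overnight lysis in saponin/Triton buffer at room temperature. Cultures at 0.3% parasitemia and 2.5% hematocrit were first exposed to compound for 72 h at 37 C; signals were normalised to artemisinin (0.29 uM) and vehicle wells.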
# [2] = qHTS profiling of the MIPE4 collection as inhibitors of Plasmodium falciparum (DD2) proliferation (AID 743345; call rule not given here); conditions: P. falciparum Dd2 in erythrocytes, SYBR Green DNA, 72 h; at 28.5 µM unless noted
# How it was run: as §1
# [3] = qHTS profiling of the MIPE4 collection as inhibitors of Plasmodium falciparum (DD2) proliferation (Rep 2) (AID 743346; call rule not given here); conditions: P. falciparum Dd2 in erythrocytes, SYBR Green DNA, 72 h; at 28.5 µM unless noted
# How it was run: as §1
# [4] = qHTS profiling of the MIPE4 collection as inhibitors of Plasmodium falciparum (HB3) proliferation (AID 743347; call rule not given here;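 also: plate controls were DMSO vehicle wells for no effect and artemisinin wells for full effect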); conditions: P. falciparum HB3 in erythrocytes, SYBR Green DNA, 72 h; at 28.5 µM unless noted
# How it was run: as §1
# [5] = High-throughput drug toxicity screening in the BPDCN cell line Gen2.2 (AID 1224824; call rule not given here;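 also: cells exposed to compounds for 48 h before reading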); conditions: Gen2.2 BPDCN cells; at 45.8 µM (top of the series) unless noted
# How it was run: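 Seed 500 exponentially growing Gen2.2 cells/well; add compounds by pin tool; incubate 48 h, 37 °C, 5% CO2; add CellTiter-Glo, 15 min RT; read luminescence. % activity vs DMSO (100%) and bortezomib (0%).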
# [6] = High-throughput drug toxicity screening in the BPDCN cell line Cal-1 (AID 1224825; call rule not given here); conditions: Cal-1 BPDCN cell viability, qHTS; at 45.8 µM (top of the series) unless noted
# How it was run: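 CellTiter-Glo luminescence after 48 h compound exposure; percent activity scaled with DMSO as 100% and bortezomib (9.2 uM final) as 0%. Cal-1 cells seeded at 500/well in RPMI, 10% FBS, no phenol red.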
# [7] = qHTS assay for measurement of the activity of small molecule inhibitors on Zika virus induced Caspase-3 activity in human iPSC derived neural progenitor cells (hNPCs) (AID 1224857); also: nearly all actives have a fitted effect of over 65% in size; also: potency is read from the fitted curve at half-maximal effect
# How it was run: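 Zika virus (2 FFU/cell) infection of human iPSC-derived NPCs, 6 h, following 1 h compound preincubation. Read-out: Caspase-Glo 3/7 luminescence.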
# [8] = qHTS assay for measurement of the activity of small molecule inhibitors on Zika virus induced Caspase-3 activity in human astrocytoma cells (AID 1224859);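 also: plate controls were ZIKV-infected untreated cells for no effect and uninfected cells for full effect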
# How it was run: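 Caspase activation in ZIKV-infected SNB-19 cells (2 FFU/cell, 6 h) measured by Caspase-Glo 3/7 luminescence after 30 min RT; compound pre-incubated 1 h; normalised to uninfected and infected controls.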
# [9] = qHTS Screen of the MIPE 4.0 Collection Against Ewings Sarcoma (RDES) (AID 1259252); also: nearly all actives have a fitted effect of over 35% in size; also: potency is read from the fitted curve at half-maximal effect
# How it was run: (§2)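 Dose series incubated 48 h with cells in RPMI plus 5% FBS, glutamine and penicillin/streptomycin; cell viability then quantified via CellTiter-Glo.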
# [10] = qHTS Screen of the MIPE 4.0 Collection Against Ewings Sarcoma (TC71) (AID 1259253); also: nearly all actives have a fitted effect of over 40% in size; also: potency is read from the fitted curve at half-maximal effect
# How it was run: as §2
# [11] = qHTS Screen of the MIPE 4.0 Collection Against Ewings Sarcoma (EW8) (AID 1259255); also: nearly all actives have a fitted effect of over 35% in size; also: potency is read from the fitted curve at half-maximal effect;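 as to viability: 100% = DMSO-treated cells and 0% = medium-only wells without cells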
# How it was run: as §2
# [12] = qHTS Screen of the MIPE 4.0 Collection Against Ewings Sarcoma (TC32) (AID 1259256);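 also: 100% = DMSO-treated cells and 0% = medium-only wells without cells; nearly all actives have a fitted effect of over 45% in size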
# How it was run: as §2
# [13] = qHTS assay to identify small molecule inhibitors of chordoma cells - UCH-2 (AID 1259356); also: % is scaled to controls: 0 for no effect and ±100 for the full control effect
# [14] = P-glycoprotein substrates identified in KB-3-1 adenocarcinoma cell line, qHTS therapeutic library screen (AID 1346986); also: nearly all actives have a fitted effect of over 60% in size
# How it was run: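 In 1536-well format, 500 cells/well received pinned compound titrations and were incubated 72 h, 5% CO2. Viability was read by CellTiter-Glo; cytotoxic if AC50 < 10 uM and efficacy >50%.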
Compound,"parasite growth, % of DMSO control [1] [%]","parasite growth remaining, % of DMSO control (lower = more inhibition) [2] [%]","parasite growth, % of control (lower = inhibition) [3] [%]","growth, % of control [4] [%]","cell viability, % of control (lower = more cytotoxic) [5] [%]",viability (% of control) [6] [%],Potency [7],Potency [8],Potency [9],Potency [10],Potency [11],Potency [12],outcome [13],Potency [14],outcome [14]
O=C(c1ccc(C(=O)N2CCC(N3CCCC3)CC2)c(Nc2ccccc2)c1)N1CCC(N2CCCC2)CC1,80.6,66.3,33.2,82.3,483,113,inactive,inactive,16.6 µM (active),7.43 µM (active),6.62 µM (active),–,–,–,–
C=C1[C@H](n2cnc3c(=O)[nH]c(N)nc32)C[C@H](O)[C@H]1CO,53.5,88,34.7,42.8,147,8.7,inactive,inactive,9.35 µM (active),14.8 µM (active),13.2 µM (active),inactive,–,–,–
O=C(O)C1=CC(O)C(O)[C@H](O)C1 (stereo partly drawn),92.4,55.1,–,51.8,146,105,inactive,inactive,inactive,inactive,inactive,inactive,–,–,–
CCC(C)SSc1ncc[nH]1 (stereo not drawn),86.2,94.1,89.6,92.3,7.07,6.97,26.4 µM (active),inactive,23.5 µM (active),26.4 µM (active),11.8 µM (active),–,–,–,–
C#CCN(C)CC1=Cc2ccccc2Oc2ccccc21,51.9,76.6,63.1,25.1,124,98,inactive,inactive,inactive,inactive,inactive,–,–,–,–
COc1ccc(-c2nc3ccc(C4=NNC(=O)CC4C)cc3[nH]2)cc1 (stereo not drawn),–,–,–,–,263,107,inactive,inactive,inactive,inactive,inactive,–,inactive,–,–
O=C(O)CCNc1cc(N2CCc3ccccc3CC2)nc(-c2ccccn2)n1,19.7,48.3,20.6,5.23,158,91.6,inactive,inactive,26.4 µM (active),26.4 µM (active),inactive,–,–,inactive,–
CN[C@@H](C)[C@H]1[C@H](O)C[C@@]2(C)[C@@H]3CC[C@H]4C(C)(C)[C@@H](NC)CC[C@@]45C[C@@]35CC[C@]12C,16.9,50.3,12.6,13.3,71.1,89.5,inactive,inactive,inactive,inactive,inactive,–,–,–,inactive [at 9.29 µM]
